{"source": "PubChem BioAssay AID2073", "about": "(Sanford-Burnham Center for Chemical Genomics, 2009)", "molecular_target": "Voltage-dependent N-type calcium channel subunit alpha-1B (Homo sapiens) (UniProt Q00975)", "sequence (Q00975 whole entry, looked up)": "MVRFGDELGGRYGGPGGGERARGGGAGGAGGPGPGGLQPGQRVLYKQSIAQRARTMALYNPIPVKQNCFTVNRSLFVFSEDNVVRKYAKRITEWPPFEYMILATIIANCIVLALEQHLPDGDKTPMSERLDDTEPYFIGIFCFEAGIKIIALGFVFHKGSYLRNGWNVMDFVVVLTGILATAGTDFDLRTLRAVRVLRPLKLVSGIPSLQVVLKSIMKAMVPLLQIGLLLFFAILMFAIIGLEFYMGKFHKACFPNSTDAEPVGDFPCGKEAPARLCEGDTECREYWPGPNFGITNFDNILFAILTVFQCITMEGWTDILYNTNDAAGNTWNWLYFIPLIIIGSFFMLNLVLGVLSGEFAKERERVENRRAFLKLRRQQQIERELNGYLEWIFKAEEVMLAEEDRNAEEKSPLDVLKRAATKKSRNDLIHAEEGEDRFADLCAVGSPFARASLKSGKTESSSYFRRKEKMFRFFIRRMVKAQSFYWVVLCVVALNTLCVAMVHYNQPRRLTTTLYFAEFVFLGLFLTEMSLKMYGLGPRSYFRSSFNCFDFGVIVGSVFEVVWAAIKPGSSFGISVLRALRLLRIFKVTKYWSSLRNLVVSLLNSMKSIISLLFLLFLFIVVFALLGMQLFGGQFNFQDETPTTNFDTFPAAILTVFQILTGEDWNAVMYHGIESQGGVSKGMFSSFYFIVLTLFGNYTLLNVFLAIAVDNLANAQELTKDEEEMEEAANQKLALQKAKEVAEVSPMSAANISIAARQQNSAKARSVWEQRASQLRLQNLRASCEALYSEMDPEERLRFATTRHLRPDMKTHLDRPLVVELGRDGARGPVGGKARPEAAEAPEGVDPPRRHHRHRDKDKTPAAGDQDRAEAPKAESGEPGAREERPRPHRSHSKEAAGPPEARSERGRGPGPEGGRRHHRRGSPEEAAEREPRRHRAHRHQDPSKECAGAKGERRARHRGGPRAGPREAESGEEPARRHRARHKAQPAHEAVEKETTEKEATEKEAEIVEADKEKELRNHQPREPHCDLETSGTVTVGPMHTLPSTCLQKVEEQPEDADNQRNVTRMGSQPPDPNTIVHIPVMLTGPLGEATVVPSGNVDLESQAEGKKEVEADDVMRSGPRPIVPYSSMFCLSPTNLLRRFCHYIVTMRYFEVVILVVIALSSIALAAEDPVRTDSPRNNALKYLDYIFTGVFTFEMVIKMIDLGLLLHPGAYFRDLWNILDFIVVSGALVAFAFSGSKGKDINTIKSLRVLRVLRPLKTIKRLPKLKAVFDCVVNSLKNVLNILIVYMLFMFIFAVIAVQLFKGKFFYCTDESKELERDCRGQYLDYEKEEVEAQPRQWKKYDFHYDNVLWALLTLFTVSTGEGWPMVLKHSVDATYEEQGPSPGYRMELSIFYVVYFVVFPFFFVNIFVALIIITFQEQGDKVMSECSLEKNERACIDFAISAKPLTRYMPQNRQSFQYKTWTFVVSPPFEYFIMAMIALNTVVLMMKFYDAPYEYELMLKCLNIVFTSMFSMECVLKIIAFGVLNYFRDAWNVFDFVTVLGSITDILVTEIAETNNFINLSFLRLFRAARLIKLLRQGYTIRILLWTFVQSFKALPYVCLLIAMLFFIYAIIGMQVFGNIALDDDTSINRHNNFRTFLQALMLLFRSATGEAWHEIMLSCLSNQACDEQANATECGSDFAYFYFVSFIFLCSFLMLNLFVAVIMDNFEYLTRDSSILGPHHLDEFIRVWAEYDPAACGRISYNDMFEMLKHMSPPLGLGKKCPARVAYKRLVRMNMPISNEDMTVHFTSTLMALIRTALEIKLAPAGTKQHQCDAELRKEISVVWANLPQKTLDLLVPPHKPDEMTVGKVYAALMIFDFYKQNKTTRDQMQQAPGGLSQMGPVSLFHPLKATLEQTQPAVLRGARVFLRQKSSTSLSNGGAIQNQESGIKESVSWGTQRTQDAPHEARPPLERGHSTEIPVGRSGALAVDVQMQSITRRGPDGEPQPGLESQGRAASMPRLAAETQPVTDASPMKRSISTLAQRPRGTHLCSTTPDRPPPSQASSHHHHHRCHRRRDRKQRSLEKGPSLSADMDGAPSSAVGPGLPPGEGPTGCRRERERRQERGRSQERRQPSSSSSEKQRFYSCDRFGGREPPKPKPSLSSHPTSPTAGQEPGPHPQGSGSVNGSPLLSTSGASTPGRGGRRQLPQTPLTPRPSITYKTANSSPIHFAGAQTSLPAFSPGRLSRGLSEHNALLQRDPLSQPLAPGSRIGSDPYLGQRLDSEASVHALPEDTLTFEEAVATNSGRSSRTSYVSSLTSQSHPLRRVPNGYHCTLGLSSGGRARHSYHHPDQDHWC", "experiment": "inhibitors of Mint1-CaV2.2 protein interaction, biochemical, HTRF (AID 2073)", "details": "at 20 µM, stronger effect = higher value", "key": {"[1]": {"details": "measured here: average of repeat tests"}}, "note": "About 570 (0.2%) of roughly 290,000 compounds were called active. Not shown: some 1% with an inconclusive outcome. Cut-off read from the data, not from the text of the source: active = inhibition mostly above about 51% (no sharp cut-off); inconclusive = no clear call, values can overlap the other calls; inactive = mostly below about 53%. Only a selection was taken, and actives are over-represented in it overall."}
{"molecule": "O=[N+]([O-])c1cc(Cl)ccc1N1CCCC1", "values": [{"measurement": "inhibition", "value": "-1.5% (inactive)"}]}
{"molecule": "CN1CCN(c2c(F)cc3c(=O)c(C(=O)O)cn4c3c2OCN4C)CC1", "values": [{"measurement": "inhibition", "value": "33.2% (inactive)"}]}
{"molecule": "COCCOC(=O)c1c(C)n(C)c2ccc(OC(=O)c3ccccc3F)cc12", "values": [{"measurement": "inhibition", "value": "-3.1% (inactive)"}]}
{"molecule": "Cc1ccc(C(=O)N/C(=C\\c2ccc(-c3cccc([N+](=O)[O-])c3)o2)C(=O)NCCCN2CCOCC2)cc1", "values": [{"measurement": "inhibition", "value": "-1.4% (inactive)"}]}
{"molecule": "COc1ccc(S(=O)(=O)N2c3ccccc3OCC2C(C)(C)C)cc1", "note": "(centres undefined)", "values": [{"measurement": "inhibition", "value": "50.4% (active)"}]}
{"molecule": "COc1ccc(Br)cc1C1CC(=O)N2CN(C)CSC2=C1C#N", "note": "(centres undefined)", "values": [{"measurement": "inhibition", "value": "87.7% (inactive)"}, {"measurement": "inhibition", "setting": "[1]", "value": 25.1, "unit": "%"}]}
{"molecule": "CCOc1ccc2nc(Nc3nc4ccc(NC(C)=O)cc4s3)sc2c1", "values": [{"measurement": "inhibition", "value": "55% (active)"}]}
{"molecule": "CCOC(=O)c1c(-c2ccccc2)oc2ccc(OC(C)=O)cc12", "values": [{"measurement": "inhibition", "value": "7.9% (inactive)"}]}
{"molecule": "COc1ccc2[nH]c(=O)c(CN(Cc3ccco3)C(c3nnnn3Cc3ccccc3)C(C)C)cc2c1", "note": "(centres undefined)", "values": [{"measurement": "inhibition", "value": "12.1% (inactive)"}]}
{"molecule": "Oc1ccc(N=Nc2c(O)ccc3ccccc23)cc1", "values": [{"measurement": "inhibition", "value": "-2.8% (inactive)"}]}
{"molecule": "O=C(NCc1cccnc1)NC(=O)c1ccc(Cl)cc1", "values": [{"measurement": "inhibition", "value": "-3% (inactive)"}]}
{"molecule": "Cc1cc(NC(=O)OC2CCCCC2)ccc1[N+](=O)[O-]", "values": [{"measurement": "inhibition", "value": "-7.7% (inactive)"}]}
{"molecule": "O=C(O)c1cccnc1-c1ncccc1C(=O)O", "values": [{"measurement": "inhibition", "value": "-7.6% (inactive)"}]}
{"molecule": "Cc1cc(C)nc(Nc2ncc(O)n2-c2ccc(C)c(Cl)c2)n1", "values": [{"measurement": "inhibition", "value": "6% (inactive)"}]}
{"molecule": "Nc1c(C(=O)N/N=C/c2cccnc2)oc2nc(-c3ccco3)cc(-c3ccco3)c12", "values": [{"measurement": "inhibition", "value": "44.8% (inactive)"}]}
{"molecule": "Cc1ccc(S(=O)(=O)N2c3ccccc3OCC2C(C)(C)C)cc1", "note": "(centres undefined)", "values": [{"measurement": "inhibition", "value": "1.7% (inactive)"}]}
{"molecule": "COc1cc(C2CC(=O)Nc3n[nH]c(-c4ccccc4)c32)cc(OC)c1OC", "note": "(centres undefined)", "values": [{"measurement": "inhibition", "value": "8.3% (inactive)"}]}
{"molecule": "O=C(O)c1ccc(-n2c(=O)c3ccccc3c3ccccc3c2=O)cc1", "values": [{"measurement": "inhibition", "value": "-2.9% (inactive)"}]}
{"molecule": "O=C(COc1ccccc1Cl)c1ccc[nH]1", "values": [{"measurement": "inhibition", "value": "53.6% (active)"}]}
{"molecule": "Cc1ccc(C)c(S(=O)(=O)NCc2ccc(C(=O)N3CCOCC3)cc2)c1", "values": [{"measurement": "inhibition", "value": "-3.9% (inactive)"}]}
{"molecule": "Cc1cccc(Oc2sc(C(=O)c3ccccc3)c(N)c2C#N)c1C", "values": [{"measurement": "inhibition", "value": "4.2% (inactive)"}]}
{"molecule": "CCc1ccc(C2CC(=O)N3CN(c4ccccc4)CSC3=C2C#N)cc1", "note": "(centres undefined)", "values": [{"measurement": "inhibition", "value": "88% (inactive)"}, {"measurement": "inhibition", "setting": "[1]", "value": 42.4, "unit": "%"}]}
{"molecule": "Cc1ccc(-c2csc(C3=C(O)CN(NC(=O)c4ccc([N+](=O)[O-])cc4)C3=N)n2)cc1", "values": [{"measurement": "inhibition", "value": "25.8% (inactive)"}]}
{"molecule": "CCCCCCC(=O)N(O)C1CC(=O)N(c2ccc(C)cc2)C1=O", "note": "(centres undefined)", "values": [{"measurement": "inhibition", "value": "12.5% (inactive)"}]}
{"molecule": "CCOC(=O)/C=c1\\s/c(=C\\c2c(OCC)ccc3ccccc23)c(=O)n1CC(=O)NCC1CCCO1", "note": "(centres undefined)", "values": [{"measurement": "inhibition", "value": "10.3% (inactive)"}]}
{"molecule": "CCCCc1c(C)c(C#N)c2[nH]c3ccccc3n2c1=O", "values": [{"measurement": "inhibition", "value": "16.9% (inactive)"}]}
{"molecule": "O=C(/C(=N/N=C/c1ccc(O)c(O)c1O)c1ccccc1)c1ccccc1", "values": [{"measurement": "inhibition", "value": "66.2% (active)"}]}
{"molecule": "CCOC(=O)C1CCN(C(=O)Nc2ccc3nc(-c4ccco4)c(-c4ccco4)nc3c2)CC1", "values": [{"measurement": "inhibition", "value": "83.1% (active)"}]}
{"molecule": "Cc1cc(-c2cc(C(=O)O)c3ccccc3n2)c(C)s1", "values": [{"measurement": "inhibition", "value": "9.2% (inactive)"}]}
{"molecule": "COc1cc(/C=C2\\SC(N)=NC2=O)ccc1OCC(=O)Nc1ccc(C)cc1", "values": [{"measurement": "inhibition", "value": "61.4% (active)"}]}
{"molecule": "Cc1cc(C)cc(C(N)=Nc2cccc(C#N)c2)c1", "values": [{"measurement": "inhibition", "value": "4.9% (inactive)"}]}
{"molecule": "CC1(C)OC(=O)C(=CNc2ccccc2)C(=O)O1", "values": [{"measurement": "inhibition", "value": "-0.4% (inactive)"}]}
{"molecule": "Cc1ccc2nc(NC(=O)CN3CCOCC3)sc2c1", "values": [{"measurement": "inhibition", "value": "-0.6% (inactive)"}]}
{"molecule": "Cc1ccc(-c2c(C(=O)Nc3ccccc3C)c(C)[nH]c(=S)c2C#N)o1", "values": [{"measurement": "inhibition", "value": "33.2% (inactive)"}]}
{"molecule": "CCOC(=O)N1CCN(C(=O)CSc2nc3c(cnn3-c3ccc(C)cc3)c(=O)[nH]2)CC1", "values": [{"measurement": "inhibition", "value": "7.8% (inactive)"}]}
{"molecule": "COc1cc(OC)cc(-c2nnc(Nc3nc4c(F)cccc4s3)o2)c1", "values": [{"measurement": "inhibition", "value": "56.7% (active)"}]}
{"molecule": "O=C(/C=C\\c1ccco1)Nc1nc(-c2ccccc2)cs1", "values": [{"measurement": "inhibition", "value": "0% (inactive)"}]}
{"molecule": "O=C(CSc1nnc(SCc2ccccc2)s1)N/N=C/C=C\\c1ccco1", "values": [{"measurement": "inhibition", "value": "79.7% (inactive)"}, {"measurement": "inhibition", "setting": "[1]", "value": 18.4, "unit": "%"}]}
{"molecule": "COc1ccccc1C(=O)OCC(=O)NC1CCCC1", "values": [{"measurement": "inhibition", "value": "16.7% (inactive)"}]}
{"molecule": "COC(=O)C1=C(C)NC(C)=C(C(=O)OC)C1c1cc2cc(C)ccc2[nH]c1=O", "values": [{"measurement": "inhibition", "value": "17.4% (inactive)"}]}
{"molecule": "O=C(NNc1nc(-c2ccc(F)cc2)cs1)c1ccccc1", "values": [{"measurement": "inhibition", "value": "71.1% (active)"}]}
{"molecule": "N#Cc1c(C(F)(F)F)cc(C2CC2)[nH]c1=O", "values": [{"measurement": "inhibition", "value": "6.1% (inactive)"}]}
{"molecule": "O=[N+]([O-])c1ccc(Cl)c2c1C1C=CCC1C(c1ccccn1)N2", "note": "(centres undefined)", "values": [{"measurement": "inhibition", "value": "79.5% (active)"}]}
{"molecule": "Cc1ncoc1C(=O)Nc1ncc([N+](=O)[O-])s1", "values": [{"measurement": "inhibition", "value": "68% (active)"}]}
{"molecule": "COc1cccc(N=c2oc3ccccc3cc2-c2nc3ccccc3[nH]2)c1", "values": [{"measurement": "inhibition", "value": "17.1% (inactive)"}]}
{"molecule": "CCCn1c(C(C)Nc2nc(-c3ccc(Cl)c([N+](=O)[O-])c3)cs2)nc2cc(Cl)c(N3CCCCC3)cc21", "note": "(centres undefined)", "values": [{"measurement": "inhibition", "value": "21% (inactive)"}]}
